RAD52 anneal inh: RAD52 DNA annealing inhibitors, primary screen, biochemical, FRET, single point, set 2. DNA repair protein RAD52 homolog (Homo sapiens), P43351. recombinant RAD52 DNA annealing, FRET fluorescence. inhibition, % at 18.7 µM. hit rate 0.46% among 360,000. AID 651710, 2012;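 active means every replicate showing at least 50% inhibition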
Target sequence (P43351 whole entry, looked up): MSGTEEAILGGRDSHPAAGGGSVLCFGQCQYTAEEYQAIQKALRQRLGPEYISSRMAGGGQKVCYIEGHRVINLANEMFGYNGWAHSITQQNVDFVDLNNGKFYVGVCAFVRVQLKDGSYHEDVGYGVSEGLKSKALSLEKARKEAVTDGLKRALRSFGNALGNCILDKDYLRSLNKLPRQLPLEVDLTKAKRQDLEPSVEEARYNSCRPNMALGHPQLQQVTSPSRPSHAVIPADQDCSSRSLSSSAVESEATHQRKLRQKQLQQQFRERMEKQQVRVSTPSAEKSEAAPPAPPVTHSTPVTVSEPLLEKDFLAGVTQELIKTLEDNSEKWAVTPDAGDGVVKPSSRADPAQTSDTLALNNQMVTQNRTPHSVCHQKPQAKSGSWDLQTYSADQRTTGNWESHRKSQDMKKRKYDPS
N-glyco inh: increase of ERlucT glycosylation luciferase signal, primary screen, N-linked glycosylation inhibitor project, D54 ERlucT cells, luminescence, set 2; D54 ERlucT glycosylation luciferase reporter, 24 h; percent of 100 nM tunicamycin response; reporter increase, % at 12.5 µM; hit rate 0.23% among 360,000; AID 588692, 2011;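 active means mean luciferase reporter signal, scaled so untreated is 0 and the glycosylation-blocking control 100, at or above a set limit in every replicate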;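 further: luciferase carries N-glycosylation sites so blocking glycosylation raises the light; 0% = median of neutral control wells and 100% = median of 100 nM tunicamycin wells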
Casp6 inh: human caspase-6 inhibitors, primary screen, biochemical, VEID-R110 fluorescence, single point, set 2; P55212; purified caspase-6, Z-VEID-R110 cleavage fluorescence; inhibition, % at 12.5 µM; hit rate 0.53% among 350,000; AID 686996, 2013;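 active means mean inhibition across replicates at least about 35%, with every replicate also reaching that limit, limit read from the data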;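 further: 0% = median of neutral control wells and 100% = no fluorescence left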
NSD2 inh: NSD2 histone methyltransferase inhibitors, primary screen, biochemical, AlphaScreen, single concentration, set 2; Histone-lysine N-methyltransferase NSD2 (Homo sapiens), O96028; NSD2 peptide methylation, 120 min; inhibition, % at 12.5 µM; hit rate 0.54% among 310,000; AID 743445, 2014; in the data active means inhibition above about 50%
RAD54 inh: inhibitors of human RAD54 branch migration, primary screen, biochemical, fluorescence, single point | hit rate 0.14% among 360,000 | RAD54 Holliday junction branch migration, FAM/BHQ fluorescence | inhibition, % at 10.4 µM | AID 602329, 2012;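 active means mean normalized replicate activity at least 40 and at least half of replicates scoring 40 or more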;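 further: 0% = median of neutral control wells and 100% = median of positive control wells; inhibitors cause a drop in the FAM fluorescence signal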
AlphaScreen art: AlphaScreen signal interference with preloaded methylated product, dose response, artefact control for NSD2 inhibitor project, biochemical, cherry-picked samples; shares compounds with NSD2 inh; AlphaScreen artifact counterscreen, preloaded methylated H4 peptide; AC35, µM (highest dose often 10 µM), for inactives: at the highest dose activity change, negative = signal loss; hit rate 9.4% among 1,500; AID 1053174, 2014; call rule not given here
* marks the source's active call; other numbers are inactive results; x = no result shown. The list is not random: actives were taken first. Their share in the collection is about 1.2%.

SMILES | RAD52 anneal inh | N-glyco inh | Casp6 inh | NSD2 inh | RAD54 inh | AlphaScreen art
COc1ccc2c(c1)CCc1c(C(=O)NCc3ccc(Cl)cc3)noc1-2 | x | 2 | x | 1 | x | x
COc1ccc(-c2cnc3c(c2)C(=O)N([C@@H](C)CO)C[C@H](C)[C@@H](CN(C)C(=O)NC2CCCC2)O3)cc1 | 4 | x | 2 | x | -9 | x
Oc1ccc(/C=N/Nc2ccnc3cc(Cl)ccc23)c(O)c1O | 34 | 0 | 2 | x | -3 | x
COc1ccc(CCNc2c([N+](=O)[O-])ncn2C)cc1OC | -20 | 1 | 1 | 61* | 2 | -3%
CO[C@@H]1CN(C)C(=O)c2cc(NC(=O)C3CC3)ccc2OC[C@@H](C)N(CCC(F)(F)F)C[C@@H]1C | 12 | x | -2 | x | -5 | x
Cc1ccc(N2CCOCC2)c2c1C(=O)c1ccccc1C2=O | 20 | 3 | 3 | 57* | x | 4.3µM*
COc1ccc(OC)c(Nc2c3ccccc3nc3ccccc23)c1 | 34 | 10 | -2 | 7 | 32 | x
O=C(O)C[C@H]1CC[C@@H](NC(=O)Nc2cc(F)ccc2F)[C@@H](CO)O1 | 11 | x | 0 | x | 6 | x
Oc1ccc(NCc2cccc(OCc3ccc(F)cc3)c2)cc1 | -1 | 14 | 38* | 59* | x | -5%
C[C@H]1CN([C@@H](C)CO)C(=O)c2cc(-c3cccnc3)cnc2O[C@H]1CN(C)C(=O)Cc1cccnc1 | 6 | x | 2 | x | 4 | x
Cc1ccc(C(=O)NC(=S)NNC(=O)c2ccccc2O)cc1 | 10 | -1 | x | 50* | -9 | -7%
CN(C1=C(N2CCOCC2)C(=O)c2ccccc2C1=O)c1ccccc1 | x | 5 | x | 76* | 2 | 2.9µM*
CCCC(=O)Nc1ccc2c(c1)C(=O)N(C)[C@@H]1CC[C@H](CC(=O)Nc3ccccc3)O[C@H]1CO2 | 12 | x | 2 | x | 4 | x
C[C@@H]1CN([C@H](C)CO)C(=O)c2ccccc2-c2ccccc2CO[C@@H]1CN(C)Cc1ccc(-c2ccccc2)cc1 | 6 | x | -2 | x | x | x
Cc1cc(C)cc(-n2c(C)nc3cc(C(=O)O)ccc32)c1 | -3 | 2 | -5 | 73* | x | -1%
CSc1nc(C)c2cc(C)oc2n1 | x | 1 | x | 1 | 0 | x
COc1ccc(-c2ccc(C(c3c(C)[nH][nH]c3=O)c3c(C)[nH][nH]c3=O)o2)c([N+](=O)[O-])c1 | -2 | 34* | 16 | 124* | x | -3%
Cc1cccc(C)c1OCC(O)CNS(=O)(=O)c1ccccc1C(=O)N1CCCCC1 (stereo not given) | x | -1 | x | 105* | 0 | -6%
O=C(c1ccc2c(c1)OCO2)C1CCCN(Cc2ccc3cccc(F)c3n2)C1 (stereo not given) | x | 2 | x | 51* | x | -5%
N#C/C(=C\c1ccc(-c2ccc(C(=O)O)cc2)o1)C(=O)NCC1CCCO1 (stereo not given) | x | 0 | x | 54* | x | -4%
Cc1ccc(NC(=O)c2ccccc2[N+](=O)[O-])nc1 | -13 | 5 | -2 | 2 | 3 | x
COc1ccc(C2c3ccc4ccccc4c3Oc3ncn(CCO)c(=N)c32)cc1 (stereo not given) | -10 | -3 | -2 | x | -1 | x
CC(=O)N(C)C[C@H]1OCc2ccccc2-c2ccccc2C(=O)N([C@H](C)CO)C[C@H]1C | 7 | x | -1 | x | 4 | x
CCc1ccc(NC(=S)Nc2cccc3cnccc23)cc1 | -18 | 2 | 2 | 98* | 0 | 0%
COCCn1c(SCc2ccccc2F)nc2ccccc2c1=O | 4 | -2 | -2 | -5 | 2 | x
SMILES | RAD52 anneal inh | N-glyco inh | Casp6 inh | NSD2 inh | RAD54 inh | AlphaScreen art
COc1ccc(-c2ncncc2-c2ccccc2)c(O)c1 | -8 | -7 | 6 | 68* | -2 | -2%
COc1cc2c(C#N)c(N3CCCCC3)nc(N)c2c(N)n1 | x | -3 | x | -12 | 9 | x
O=C(NC[C@H]1CC[C@H]2[C@H](CN2C(=O)NC2CCCC2)O1)c1ccc2c(c1)OCO2 | -12 | x | 1 | x | x | x
CCCCCOC(=O)c1c(N)n(CCOC)c2nc3ccccc3nc12 | x | 6 | x | 61* | -3 | 8%
Nc1c2c(=O)oc(-c3ccccc3)cc2nn1-c1ccccc1 | x | 8 | x | 126* | -5 | -9%
O=C(O)c1ccccc1NS(=O)(=O)c1ccc(NN=Cc2ccc(F)cc2)c([N+](=O)[O-])c1 | x | 1 | x | -4 | x | x
CCN(CC)CCNC(=O)c1cccc(NC(=O)C(=O)c2cc(Br)ccc2NC(C)=O)c1 | 10 | 2 | -13 | 57* | -6 | -3%
COCC(=O)Nc1ccc2c(c1)C(=O)N(C)C[C@H](OC)[C@H](C)CN(C(=O)Cc1ccccn1)[C@@H](C)CO2 | -1 | x | 4 | x | -5 | x
COc1ccc(NC(=O)Nc2ccc3c(c2)[C@H]2C[C@@H](CC(=O)N4CCOCC4)O[C@H](CO)[C@H]2O3)cc1 | x | x | x | x | -8 | x
COc1ccc(OCC(=O)NNc2c3ccccc3nc3ccccc23)cc1 | x | -2 | x | 61* | -3 | 3%
O=C1Cc2ccccc2C(=O)N1c1ccccc1 | 8 | 2 | 26 | 86* | -15 | -7%
CCN(CC)c1ccc(NC(=O)COC(=O)c2ccc3ccccc3n2)cc1 | x | -1 | x | 107* | 14 | -10%
CCOC(=O)c1c(-c2ccccc2)oc2ccc(OCC)cc12 | x | -1 | x | -5 | 3 | x
Cc1nc(N2C(=O)C(=O)/C(=C(/O)c3ccccc3)C2c2ccco2)sc1C (stereo not given) | x | 5 | x | -2 | -16 | x
C[C@H](CO)N1C[C@H](C)[C@@H](CN(C)C(=O)NC2CCCCC2)Oc2ccc(NC(=O)Nc3cccc4ccccc34)cc2C1=O | -30 | x | x | x | 3 | x
C[C@@H]1CN([C@H](C)CO)C(=O)c2cccc(NC(=O)c3ccncc3)c2O[C@@H]1CN(C)Cc1ccc(C(=O)Nc2ccccc2N)cc1 | -8 | x | -2 | x | -4 | x
CCCNC(=O)[C@H]1[C@H](CO)[C@H]2Cn3c(ccc(-c4ccccc4F)c3=O)[C@H]2N1CC1CC1 | -9 | x | 0 | x | 1 | x
CCOc1ccc(/C=C(\C(=O)O)c2ccc(S(=O)(=O)N3CCCCC3)s2)cc1OC | -18 | 0 | 26 | 1 | 3 | x
CCN(CC)CCNC(=O)Cc1nn(Cc2ccccc2)c(=O)c2ccccc12 | -3 | -1 | -3 | 51* | -9 | -2%
Nc1ccc(N(CCO)CCO)cc1 | -14 | 2 | 28 | 117* | x | -4%
O=C(CSc1nc(SCC(=O)NCc2ccccc2)n(-c2ccccc2)n1)NCc1ccccc1 | -9 | -2 | 5 | 81* | -4 | -2%

Screening results deposited in PubChem BioAssay by Broad Institute.
